Each structure is given as a SMILES string. Records with an inconclusive call do not appear. Calls of active or inactive are those of the source. The calls were made as follows, unless noted: active = hit-call score of the fitted dose curve at least 0.9, where 1 is the maximum; inactive = score below 0.9.

For orientation: AC50 means the concentration giving half of the maximal activity seen.

Read-out in assay [1]: Human Leukocyte Antigen - DR isotype (HLADR), HLA-DRA (gene 3122)
Kind of assay: BSK_3C_HLADR: BioMAP Diversity Plus: 3C Assay for Human Leukocyte Antigen - DR isotype (HLADR) Biomarker Activity (AID 2283019).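 As to outcome: ELISA of cell-surface HLA-DR on HUVEC 24 h after dosing.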 Particulars: primary human endothelial cells (HUVEC); actives raise or lower the signal. The method in brief:
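Endothelial cells from human umbilical vein are treated with test chemical; after 24 h, HLA-DR levels are measured by ELISA. Data are fitted in both directions using DMSO as the baseline.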

Read-out in assay [2]: Interleukin-8 (IL8), CXCL8 (gene 3576)
Nature of the assay: BSK_3C_IL8: BioMAP Diversity Plus: 3C Assay for Interleukin-8 (IL8) Biomarker Activity (AID 2283020). Particulars: primary human endothelial cells (HUVEC); actives raise or lower the signal. The method in brief: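 Endothelial primary cells of human umbilical vein origin are dosed with chemical; after 24 h the IL-8 biomarker is measured by ELISA, and concentration–response is fitted in both directions versus DMSO.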

Read-out in assay [3]: Monokine induced gamma interferon (MIG), CXCL9 (gene 4283)
Kind of assay: BSK_3C_MIG: BioMAP Diversity Plus: 3C Assay for Monokine induced gamma interferon (MIG) Biomarker Activity (AID 2283021).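 As to AC50: MIG protein level measured by immunoassay in the treated endothelial cultures.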 Particulars: primary human endothelial cells (HUVEC); actives raise or lower the signal. The method in brief: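 Endothelial primary cells (human umbilical vein) are dosed with test chemical in the 3C system. MIG levels are measured by ELISA at 24 h and fitted in both directions relative to DMSO.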

The target of assay [4] is human Vitamin D Receptor (VDR), VDR (gene 7421) (UniProt P11473). Nature of the assay: ATG_VDR_TRANS: Attagene TRANS-FACTORIAL HepG2 Assay for human Vitamin D Receptor (VDR) (AID 2283022; active = hit-call score of the fitted dose curve at least 0.9, where 1 is the maximum). The method in brief:
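Fluorescence of labelled reporter cDNA fragments, resolved by capillary electrophoresis, gives mRNA induction after 24 h treatment of HepG2 cells carrying transfected Gal4-fusion reporter units. Activity is fitted in the positive direction with DMSO as baseline.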

Assay [5] can be described thus: BSK_3C_SRB: Viability Assessment in the BioMAP Diversity Plus: 3C Assay (AID 2283023).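 Also: fitted both ways against DMSO so a hit may be signal rise or drop.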 The note with it: primary human endothelial cells (HUVEC). The essentials:
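Cells were dosed with chemical, cultured 24 h, fixed with 10% TCA, stained with 0.1% SRB and read at 560 nm. Human umbilical vein endothelium was used; DMSO served as negative control and baseline.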

Read-out in assay [6]: Matrix Metallopeptidase 1 (MMP1), MMP1 (gene 4312)
Nature of the assay: BSK_BE3C_MMP1: BioMAP Diversity Plus: BE3C Assay for Matrix Metallopeptidase 1 (MMP1) Biomarker Activity (AID 2283024). Particulars: primary human bronchial epithelial cells; actives raise or lower the signal. The method in brief: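 MMP1 signal, measured by ELISA after a 24 h chemical exposure of human primary bronchial epithelial cells, is analysed with bidirectional fitting using DMSO as negative control.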

Assay [7] can be described thus: BSK_3C_Vis: BioMAP Diversity Plus: 3C Assay for Morphology Visualization (AID 2283025).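 Also: fitted both ways so gain or loss versus DMSO counts.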 Particulars: primary human endothelial cells (HUVEC). The essentials:
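Morphology read by light microscopy serves as a background control for the multiplexed 3C assay in human umbilical vein endothelial cells, taken 24 h after dosing, with DMSO as the negative control and bidirectional curve fitting.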

Read-out in assay [8]: Pselectin, SELP (gene 6403)
Nature of the assay: BSK_4H_Pselectin: BioMAP Diversity Plus: 4H Assay for Pselectin Biomarker Activity (AID 2283026). The note with it: primary human endothelial cells (HUVEC); actives raise or lower the signal. The method in brief:
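Endothelial primary cells (human umbilical vein) are dosed, incubated 24 h, and assayed for surface P-selectin by ELISA; responses in either direction are fitted relative to the DMSO negative control.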

Assay [9] is described as follows: BSK_4H_SRB: Viability Assessment in the BioMAP Diversity Plus: 4H Assay (AID 2283027).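 Also: cells exposed to compound for 24 h before staining.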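 As to AC50: curves fitted both ways versus DMSO so AC50 may be loss or gain.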 Particulars: primary human endothelial cells (HUVEC). The method in brief: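 HUVEC, 24 h post-dose; 10% TCA fix, 0.1% SRB stain, A560 nm. Total protein = overt cytotoxicity, parallel to biomarker read. Bidirectional fit vs DMSO baseline.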
Assay [10] in a line: BSK_BE3C_SRB: Viability Assessment in the BioMAP Diversity Plus: BE3C Assay (AID 2283028).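 As to AC50: fitted both ways so AC50 may mark signal gain or loss versus DMSO.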 Particulars: primary human bronchial epithelial cells. The essentials:
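Overt cytotoxicity was assessed as total protein in confluent human primary bronchial epithelial cultures 24 h after chemical addition, using 0.1% sulforhodamine B staining read at 560 nm.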

Read-out in assay [11]: Thrombomodulin, THBD (gene 7056)
Nature of the assay: BSK_3C_Thrombomodulin: BioMAP Diversity Plus: 3C Assay for Thrombomodulin Biomarker Activity (AID 2283029). Particulars: primary human endothelial cells (HUVEC); actives raise or lower the signal. The method in brief:
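Endothelial cells from umbilical vein are dosed with test chemical and incubated 24 h. Thrombomodulin is then quantified by ELISA, with DMSO serving as negative control and activity baseline.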

Read-out in assay [12]: Human Leukocyte Antigen - DR isotype (HLADR), HLA-DRA (gene 3122)
Kind of assay: BSK_BE3C_HLADR: BioMAP Diversity Plus: BE3C Assay for Human Leukocyte Antigen - DR isotype (HLADR) Biomarker Activity (AID 2283032). Particulars: primary human bronchial epithelial cells; actives raise or lower the signal. The essentials: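 Chemicals are dosed onto BE3C bronchial epithelial cultures of human origin and left 24 h. HLA-DR is then measured by ELISA, and the endpoint is fitted in both directions using DMSO as the activity baseline.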

Read-out in assay [13]: Vascular cell adhesion molecule 1 (VCAM1), VCAM1 (gene 7412)
Kind of assay: BSK_4H_VCAM1: BioMAP Diversity Plus: 4H Assay for Vascular cell adhesion molecule 1 (VCAM1) Biomarker Activity (AID 2283033).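 As to outcome: cell-surface VCAM-1 protein measured by ELISA.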 Particulars: primary human endothelial cells (HUVEC); actives raise or lower the signal. The method in brief: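 Chemicals are added to primary human umbilical vein endothelial cells. After 24 h, VCAM-1 levels are measured by ELISA. Values come from bidirectional fitting referenced to DMSO.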

Read-out in assay [14]: Interferon-gamma inducible Protein 10 (IP10), CXCL10 (gene 3627)
Kind of assay: BSK_BE3C_IP10: BioMAP Diversity Plus: BE3C Assay for Interferon-gamma inducible Protein 10 (IP10) Biomarker Activity (AID 2283034). Particulars: primary human bronchial epithelial cells; actives raise or lower the signal. The method in brief: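 IP-10 quantified by ELISA serves as the endpoint. Cells: primary human bronchial epithelium, read 24 h after compound addition. Activity is derived by bidirectional fitting with DMSO as negative control.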

Read-out in assay [15]: Monokine induced gamma interferon (MIG), CXCL9 (gene 4283)
Kind of assay: BSK_BE3C_MIG: BioMAP Diversity Plus: BE3C Assay for Monokine induced gamma interferon (MIG) Biomarker Activity (AID 2283035).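 As to outcome: MIG protein measured by ELISA in BE3C cultures after 24 h of dosing.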 The note with it: primary human bronchial epithelial cells; actives raise or lower the signal. The essentials: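 Dose cells (human primary bronchial epithelial), incubate 24 h, quantify MIG by ELISA, then fit concentration–response in both directions relative to DMSO control.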

Read-out in assay [16]: Transforming growth factor beta 1 (TGFb1), TGFB1 (gene 7040)
Kind of assay: BSK_BE3C_TGFb1: BioMAP Diversity Plus: BE3C Assay for Transforming growth factor beta 1 (TGFb1) Biomarker Activity (AID 2283036;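 as to outcome: TGF-b1 protein level measured by ELISA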). The note with it: primary human bronchial epithelial cells; actives raise or lower the signal. The method in brief:
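Bronchial epithelial primary cells are treated with test chemical, then TGF-b1 is quantified by ELISA after 24 hours. Values derive from bidirectional fitting against DMSO, with cytotoxicity checked by SRB staining in parallel cultures.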

Read-out in assay [17]: Plasminogen activator inhibitor-1 (PAI1), SERPINE1 (gene 5054)
Nature of the assay: BSK_BE3C_PAI1: BioMAP Diversity Plus: BE3C Assay for Plasminogen activator inhibitor-1 (PAI1) Biomarker Activity (AID 2283037). The note with it: primary human bronchial epithelial cells; actives raise or lower the signal. The method in brief:
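Values derive from bidirectional fitting against DMSO baseline of PAI-1 levels, measured by ELISA in human bronchial epithelial cells 24 h after compound addition.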

Read-out in assay [18]: Vascular endothelial growth factor receptor 2 (Homo sapiens) (UniProt P35968)
Kind of assay: BSK_4H_VEGFRII: BioMAP Diversity Plus: 4H Assay for Vascular endothelial growth factor receptor 2 (VEGFR2) Biomarker Activity (AID 2283031). The note with it: primary human endothelial cells (HUVEC); actives raise or lower the signal. The essentials:
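VEGFRII levels on human vascular endothelial primary cells were determined by ELISA at 24 hours post-dosing, with gain- or loss-of-signal fitted against DMSO controls.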

Read-out in assay [19]: Urokinase-type plasminogen activator receptor (uPAR), PLAUR (gene 5329)
Nature of the assay: BSK_4H_uPAR: BioMAP Diversity Plus: 4H Assay for Urokinase-type plasminogen activator receptor (uPAR) Biomarker Activity (AID 2283030). The note with it: primary human endothelial cells (HUVEC); actives raise or lower the signal. The essentials:
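Chemicals are dosed onto human vascular endothelial primary cells (umbilical vein). After 24 h, uPAR is read by ELISA. Gain or loss of signal is fitted relative to DMSO.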

Read-out in assay [20]: urokinase plasminogen activator (uPA), PLAU (gene 5328)
Nature of the assay: BSK_BE3C_uPA: BioMAP Diversity Plus: BE3C Assay for urokinase plasminogen activator (uPA) Biomarker Activity (AID 2283038).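 As to outcome: uPA protein level quantified by ELISA in cell cultures; uPA read one day after compound addition.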 The note with it: primary human bronchial epithelial cells; actives raise or lower the signal. The essentials: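 Measured by ELISA: uPA from human primary bronchial epithelial cells 24 h after chemical treatment. Values derive from bidirectional curve fitting with DMSO serving as negative control. Total protein by SRB staining in parallel wells flagged overt cytotoxicity.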

Sequence of human Vitamin D Receptor (VDR), VDR (gene 7421) (P11473 whole entry, looked up, the tested form may be a part): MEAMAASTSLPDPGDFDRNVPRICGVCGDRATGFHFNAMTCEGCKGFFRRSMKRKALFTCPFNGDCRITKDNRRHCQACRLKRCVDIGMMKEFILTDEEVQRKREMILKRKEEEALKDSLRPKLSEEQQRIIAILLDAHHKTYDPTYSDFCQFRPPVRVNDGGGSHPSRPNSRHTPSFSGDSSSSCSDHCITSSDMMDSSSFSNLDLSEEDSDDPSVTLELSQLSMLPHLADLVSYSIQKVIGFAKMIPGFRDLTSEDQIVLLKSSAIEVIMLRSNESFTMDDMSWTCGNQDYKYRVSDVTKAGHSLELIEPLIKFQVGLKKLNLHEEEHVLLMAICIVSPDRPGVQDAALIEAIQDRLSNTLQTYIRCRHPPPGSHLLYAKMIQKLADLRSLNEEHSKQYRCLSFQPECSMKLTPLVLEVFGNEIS

As for `CCCN(CCC)C(=O)SCC`, the result in [1], in assay [2], in [3], in assay [4], in assay [5] and in [6] was inactive. Moreover, the result in assay [7], in [8], in assay [9], in assay [10], in assay [11] and in [12] was inactive. Also, the result in assay [13], in assay [14], in [15], in assay [16] and in [17] was inactive.
As for `OB(O)O`, the outcome in assay [1], in [2], in assay [3], in assay [4], in assay [5] and in assay [6] was inactive. The outcome in [7], in assay [8], in assay [9], in assay [10], in [11] and in assay [18] was inactive. The result in assay [12], in assay [13], in assay [14] and in [16] was inactive.
In the case of `CCOC(=O)[C@H](C)Oc1ccc(Oc2nc3ccc(Cl)cc3o2)cc1`, the AC50 in assay [1] was 7.25 µM (active). Moreover, the outcome in assay [2], in assay [3], in assay [4], in [5], in assay [6] and in assay [7] was inactive. The result in assay [8], in [9], in assay [10], in assay [11], in assay [18] and in assay [12] was inactive. Also, the outcome in [13], in assay [14], in assay [15] and in [16] was inactive.
For the molecule `CC(C)CCCCCCc1ccc(O)cc1`, the AC50 in assay [1] was 9.6 µM (active); in assay [2], 8.35 µM (active); in assay [3], 8.53 µM (active); in assay [5], 9.24 µM (active); in [6] it was 32 µM (active); in assay [7], 5.31 µM (active). In addition, the half-maximal activity concentration (AC50) in assay [8] is 9.15 µM (active); in [9], 6.94 µM (active); in assay [10], 36 µM (active); in assay [11], 20 µM (active); in assay [19], 9.57 µM (active); in [12], 26.2 µM (active). In addition, the AC50 in assay [13] is 7.96 µM (active); in assay [14], 14.7 µM (active); in assay [15], 33.4 µM (active); in assay [16] it was 26.2 µM (active); in assay [20] it was 31.6 µM (active). Moreover, the molecule was classed as inactive in assay [4].
Take `c1ccc2[nH]c(-c3cscn3)nc2c1`: the result in assay [1], in assay [2], in assay [3], in assay [4], in [5] and in assay [6] was inactive. The outcome in [7], in [8], in assay [9], in assay [10], in assay [11] and in [12] was inactive. In addition, the outcome in assay [13], in assay [14] and in [16] was inactive.
Turning to `CCOC(=O)C(C)Oc1ccc(Oc2nc3ccc(Cl)cc3o2)cc1` (stereo unspecified), the AC50 in assay [1] and in assay [12] was 20 µM (active) throughout. The outcome in [2], in assay [3], in assay [4], in [5], in assay [6] and in assay [7] was inactive. For the same molecule, the result in assay [8], in [9], in [10], in [11], in [19] and in [13] was inactive. Moreover, the result in assay [14] and in [16] was inactive.
Take `COC(=O)c1ccc(CNS(C)(=O)=O)cc1S(=O)(=O)NC(=O)Nc1nc(OC)cc(OC)n1`: the outcome in assay [1], in [2], in [3], in assay [4], in [5] and in [6] was inactive. Also, the result in assay [7], in assay [8], in [9], in assay [10], in [11] and in [18] was inactive. The outcome in [12], in assay [13], in assay [14], in assay [16] and in [20] was inactive.
